A selection: hits, their analogues and other compounds. The true share with any hit is near 3.1%.
TSHR antag – human thyrotropin receptor antagonism; P16473; TSHR-expressing cells, TSH-stimulated cAMP HTRF, 2 h; active compounds read low; activity change, negative = inhibition, % at 11.5 µM; hit rate 0.2% among 330,000;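 active means activity change below a set negative limit, meaning inhibition stronger than a set level, cut at about -70% in these data; inconclusive means activity change between two set negative limits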
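Inhibition of cAMP made by TSHR-expressing cells under TSH stimulation (4nM final, EC80; 2 h, 37 deg C) is quantified with a one-step lysis HTRF kit, anti-cAMP cryptate versus cAMP-d2.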
VDR inh – vitamin D3 receptor (human) inhibition; P11473; VDR-SRC2-3 peptide fluorescence polarization, 2 h; Potency, µM, most hits filed as inhibitors; hit rate 0.93% among 400,000; AID 504847
Target sequence (P11473 whole entry, looked up): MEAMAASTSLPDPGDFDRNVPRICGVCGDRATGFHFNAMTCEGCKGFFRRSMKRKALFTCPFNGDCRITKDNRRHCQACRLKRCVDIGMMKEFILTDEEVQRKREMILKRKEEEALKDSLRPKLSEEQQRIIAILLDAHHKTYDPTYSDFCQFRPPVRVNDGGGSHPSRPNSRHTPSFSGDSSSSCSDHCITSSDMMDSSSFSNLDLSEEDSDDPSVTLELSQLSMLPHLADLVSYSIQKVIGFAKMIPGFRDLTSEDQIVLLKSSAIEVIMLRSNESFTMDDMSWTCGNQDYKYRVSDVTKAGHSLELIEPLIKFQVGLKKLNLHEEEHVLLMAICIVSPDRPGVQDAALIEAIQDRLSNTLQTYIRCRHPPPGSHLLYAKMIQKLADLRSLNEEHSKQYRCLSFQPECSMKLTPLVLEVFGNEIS
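Inhibition of the VDR/SRC2-3 peptide interaction is quantified by fluorescence polarization. Compounds (23 nl, pintool) incubate with the reagents for 2 hours at ambient room temperature.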
PLK1 PBD inh – inhibitors of human PLK1 polo-box domain binding | Potency, µM, actives largely listed as inhibitors | hit rate 2.8% among 360,000 | Plk1 PBD binding of FITC phosphopeptide, fluorescence polarization; further: series mostly up to about 57 µM; nearly all actives have a fitted effect of over 65% in size
uPA surface inh – inhibitors of cell surface uPA generation; hit rate 0.31% among 330,000; cell surface uPA generation assay, qHTS; Potency, µM (series often up to 38.3 µM), hits mostly inhibitors; active means well fitted inhibition curve with a large enough effect; inconclusive means small, poorly fitted or top-dose-only effect; inactive means no such curve, though single readings can be large or run the other way; tested in mouse RAW 264.7 cells; further: nearly all actives have a fitted effect of over 55% in size
TSG101-PTAP inh – blocks PTAP/TSG101 interaction to inhibit HIV-1 budding; Fluorescence polarization, FITC-PTAP peptide / Tsg101 binding; Potency, µM (titrated, usually from 115 µM), actives largely listed as inhibitors; 340,000 tested, under 10 active; AID 493005; active means well fitted inhibition curve with a large enough effect in the main read-out, with a control signal flat, not every such curve was filed as active; inconclusive means small, poorly fitted or top-dose-only effect, or effect the other way, or a change in a side signal; inactive means no such curve, though single readings can be large or run the other way
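Fluorescence anisotropy tracks displacement of a FITC-tagged PTAP peptide (50 nM) from the Tsg101 binding domain (10 uM), following a 20 min room-temperature incubation at pH 7.5.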
TbPYK confirm – confirmation of Trypanosoma brucei pyruvate kinase inhibitors. recombinant TbPYK, Kinase-Glo ATP luminescence. Potency, µM (highest dose often 76.9 µM), most hits filed as inhibitors. shares compounds with PLK1 PBD inh. AID 720569. hit rate 67% among 890; further: nearly all actives have a fitted effect of over 70% in size
TbPYK orthogonal – TbPYK inhibition, orthogonal confirmation | shares compounds with PLK1 PBD inh | recombinant TbPYK, ADP-Glo luminescence, 60 min | Potency, µM (doses to about 76.9 µM), actives largely listed as inhibitors | hit rate 62% among 890 | AID 720584; further: nearly all actives have a fitted effect of over 75% in size
Each line names hits and unclear results; the compound was inactive in the other large screens (follow-up assays come after a bar, where shown). Unless noted, the call rests on the fitted dose curve; in most records, active means well fitted curve in the direction sought with a large enough effect; inconclusive means small, poorly fitted or top-dose-only effect, or another doubt; inactive means no such curve, though single readings can be large; an effect the other way counts as inactive or inconclusive.

CN1CN=C(N[N+](=O)[O-])N(Cc2ccco2)C1	VDR inh inconclusive
CCN(CC)C(=O)c1ccc2c(c1)C1C=CCC1C(C(=O)O)N2 (centres undefined)	VDR inh inconclusive, PLK1 PBD inh 7.52µM, TSG101-PTAP inh inconclusive | TbPYK confirm 3.98µM | TbPYK orthogonal inconclusive
COc1ccc(-c2oc3cc(OC)c(O)c(OC)c3c(=O)c2OC)cc1O	uPA surface inh inconclusive
COc1ccc(C[C@H]2CN3C(=NC[C@@H]3C(C)C)N2CCNC(=O)c2ccc(C)c(Br)c2)cc1	uPA surface inh inconclusive
O=C1NC(=O)N(c2cccc(Br)c2)C(=O)/C1=C/c1ccsc1	VDR inh inconclusive, PLK1 PBD inh 2.38µM | TbPYK confirm inconclusive | TbPYK orthogonal inconclusive
COC(=O)C1=C(C(=O)OC)C2OC1c1cc3ccccc3cc12	VDR inh 8.91µM, PLK1 PBD inh 2.99µM (no result: TSHR antag) | TbPYK confirm 10µM | TbPYK orthogonal 12.6µM
O=C1NC(=O)C(=Cc2ccsc2)C(=O)N1	PLK1 PBD inh 6.7µM | TbPYK confirm 14.1µM | TbPYK orthogonal inconclusive
O=C(O)CCn1cc(C=C2C(=O)NC(=O)NC2=O)c(-c2ccc(Br)cc2)n1	PLK1 PBD inh 2.67µM | TbPYK confirm 14.1µM | TbPYK orthogonal 28.2µM
O=c1[nH]c(O)c(/C=C2\C=NN=C2c2ccccc2)c(=O)[nH]1	VDR inh inconclusive, PLK1 PBD inh 3.55µM (no result: uPA surface inh) | TbPYK confirm 11.2µM | TbPYK orthogonal 31.6µM
O=C1NC(=O)N(c2ccccc2)C(=O)/C1=C\C=C\c1ccccc1	VDR inh inconclusive, PLK1 PBD inh 1.19µM | TbPYK confirm 12.6µM | TbPYK orthogonal inconclusive
COc1ccc(-c2c(-c3cc(OC)cc(OC)c3)n(C)c3ccc(-c4ccc(S(N)(=O)=O)cc4)cc23)cc1	uPA surface inh inconclusive
Cc1cc(C)cc(N2C(=O)NC(=O)/C(=C\c3cc(C)n(C)c3C)C2=O)c1	none
O=C(NCc1ccco1)c1cccc2c1C(=O)c1ccc(/C=C/c3ccccc3)cc1S2(=O)=O	VDR inh inconclusive, PLK1 PBD inh inconclusive, uPA surface inh inconclusive
O=C1NC(=O)N(Cc2ccccc2)C(=O)/C1=C\c1ccco1	PLK1 PBD inh 2.12µM | TbPYK confirm 31.6µM | TbPYK orthogonal inconclusive
COc1cc(/C=C2/C(=O)NC(=O)N(c3ccc(C)cc3)C2=O)cc(OC)c1OC	VDR inh inconclusive, PLK1 PBD inh 11.9µM | TbPYK confirm inconclusive | TbPYK orthogonal inconclusive
O=C1NC(=O)N(c2ccc(F)cc2)C(=O)/C1=C/c1ccsc1	VDR inh inconclusive, PLK1 PBD inh 6.7µM | TbPYK confirm inconclusive | TbPYK orthogonal inactive
O=C1NC(=O)C(=Cc2csc3ccccc23)C(=O)N1	VDR inh 35.5µM, PLK1 PBD inh 2.12µM | TbPYK confirm 15.8µM | TbPYK orthogonal 31.6µM
Cc1cc(C=C2C(=O)N(C)C(=S)N(C)C2=O)c(C)n1-c1cccnc1	VDR inh inconclusive, PLK1 PBD inh 2.12µM | TbPYK confirm inconclusive | TbPYK orthogonal inconclusive
NCCCNCCCCNCCCNC(=O)Cc1ccc(O)cc1	none (no result: TSHR antag, PLK1 PBD inh, uPA surface inh, TSG101-PTAP inh)
O=C1NC(=O)C(=Cc2cccs2)C(=O)N1	VDR inh inconclusive, PLK1 PBD inh 2.67µM (no result: TSHR antag) | TbPYK confirm 14.1µM | TbPYK orthogonal 31.6µM
C=CCC[C@H](Cc1ccc(F)cc1)C(=O)OC[C@H](Cc1c[nH]c2ccccc12)NC(=O)[C@@H](CC=C)CC(=O)NCCO	uPA surface inh inconclusive
CC(=O)n1cc(C=C2C(=O)NC(=O)NC2=O)c2ccccc21	VDR inh inconclusive, PLK1 PBD inh 4.23µM | TbPYK confirm 22.4µM | TbPYK orthogonal 35.5µM
C=C1CCN([C@@H](Cc2ccccc2)C(=O)Nc2ccc(OC)cc2)S(=O)(=O)c2ccccc21	PLK1 PBD inh inconclusive (no result: TSHR antag)
CCOC(=O)[C@]12Cc3cc(OC)c(OC)cc3[C@H]1N(Cc1ccccc1)C(=O)c1ccccc12	none (no result: TSHR antag)
CN(CC(=O)Nc1ccc(Cl)c(C(F)(F)F)c1)C(=O)c1ccc(OCC2CCCO2)cc1 (centres undefined)	uPA surface inh inconclusive
COc1ccc(OC)c(N2C(=O)NC(=O)/C(=C\c3ccc([N+](=O)[O-])s3)C2=O)c1	VDR inh inconclusive, PLK1 PBD inh 2.67µM | TbPYK confirm 2.82µM | TbPYK orthogonal inconclusive
CN(C)c1ccc(/C=C2/NC(=O)NC2=O)cc1	uPA surface inh inconclusive
Cc1ccc(N2C(=O)NC(=O)/C(=C/c3ccoc3)C2=O)cc1	PLK1 PBD inh 2.67µM | TbPYK confirm inconclusive | TbPYK orthogonal inactive
C=C1C(=O)[C@@]23[C@H](O)C[C@@H]4C(C)(C)CC[C@H](O)[C@@]4(C)[C@@H]2CC[C@@H]1[C@H]3O	VDR inh inconclusive, uPA surface inh inconclusive
CC[C@H](C)[C@H](NC(=O)[C@H](CCCN=C(N)N)NC(=O)[C@H](CCCN=C(N)N)NC(=O)[C@H](CC(C)C)NC(=O)[C@H](Cc1ccccc1)NC(=O)CNC(=O)CNC(=O)[C@@H](N)Cc1ccc(O)cc1)C(=O)N[C@@H](CCCN=C(N)N)C(=O)N1CCC[C@H]1C(=O)N[C@@H](CCCCN)C(=O)N[C@@H](CC(C)C)C(=O)N[C@@H](CCCCN)C(=O)O	none (no result: TSHR antag, PLK1 PBD inh, uPA surface inh, TSG101-PTAP inh)
COc1ccc2[nH]c3c(c2c1)CCN1C(=O)C(CC(=O)NCc2ccco2)C[C@H](C(=O)N(C(C)C)C(C)C)[C@@]31C (some centres undefined)	VDR inh inconclusive, PLK1 PBD inh inconclusive, uPA surface inh inconclusive
COc1cc(/C=C2\C(=O)NC(=O)N(c3ccccc3)C2=O)cc(OC)c1OC	VDR inh inconclusive, PLK1 PBD inh 13.4µM | TbPYK confirm inconclusive | TbPYK orthogonal inconclusive
C=C(C)[C@]12C[C@@H](C)[C@@]34OC(Cc5ccccc5)(O[C@@H]1[C@@H]3C=C(COC(=O)Cc1cc(I)c(O)c(OC)c1)C[C@]1(O)C(=O)C(C)=C[C@@H]41)O2	none (no result: TSHR antag, PLK1 PBD inh, uPA surface inh, TSG101-PTAP inh)
[S]=[Sb][S][Sb]=[S]	none (no result: TSHR antag, PLK1 PBD inh, uPA surface inh, TSG101-PTAP inh)
O=C1NC(=O)N(c2ccccc2)C(=O)/C1=C\c1ccc([N+](=O)[O-])s1	VDR inh 39.8µM, PLK1 PBD inh 5.32µM | TbPYK confirm 7.94µM | TbPYK orthogonal 12.6µM
C=C1C([C@@]2(C)C(OC(C)=O)CC(=O)O[C@@](C)(COC(C)=O)C2CC(=O)OC)C(OC=O)C(OC(=O)C(OC(C)=O)C(C)CC)[C@]2(C)C(c3ccoc3)CC(=O)C12O (some centres undefined)	none (no result: TSHR antag, PLK1 PBD inh, uPA surface inh, TSG101-PTAP inh)
CC(C)(C)OC(=O)C(Br)CCBr (centres undefined)	none (no result: TSHR antag, PLK1 PBD inh, uPA surface inh, TSG101-PTAP inh)
CN1C(=O)C(=Cc2ccccc2Oc2ccc(Cl)c(F)c2)C(=O)N(C)C1=O	VDR inh 28.2µM, PLK1 PBD inh 4.23µM | TbPYK confirm inconclusive | TbPYK orthogonal inactive
Cc1cc(C)c(NC(=O)C2CC3CCC2C3)c(C)c1 (centres undefined)	uPA surface inh inconclusive
CN1C(=O)NC(=O)/C(=C/c2ccc([N+](=O)[O-])o2)C1=O	VDR inh 70.8µM, PLK1 PBD inh 4.74µM | TbPYK confirm 8.91µM | TbPYK orthogonal inconclusive
